The text below walks through data of publication PMC5515408, “Sequence-specific DNA binding by MYC/MAX to low-affinity non-E-box motifs”.

Over roughly 5,000 sequences, “log2 normalized fluorescence” has its median near 0.089; the highest 2% begin near 0.81. The sample holds the highest values, similar sequences and a random draw of the others, so the mix is not that of the screen.

For the test, the target named is MYC (p64);MAX (p21), in MYC:MAX (human;human, UniProt P01106-1;P61244-2 1-439;1-151, |). Briefly: protein-binding microarray (anti-MAX antibody); PBM: 15 mM Tris-HCl pH 7.5, 100 mM KCl, 0.075% NP40, 7.5 mM beta-mercaptoethanol, 375 ng/ul BSA, 8 ng/ul poly(dA-dT):(dA-dT), 550 ng complex, 60 min, room tempe; high values mean tight binding. To be noted: protein: recombinant;recombinant; tags: 6xHis;6xHis; copies: 1;1; label: 3' end of printed strand (linker) attached to glass slide; dsDNA, one strand shown. The method in brief: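 Binding is reported as log2 normalized fluorescence. Recombinant His-tagged human MYC:MAX or MAX:MAX dimers expressed in E. coli (550 ng) were incubated with a custom Agilent glass array for 60 min at room temperature in Tris-KCl buffer, pH 7.5, containing NP40, BSA and poly(dA-dT) competitor. The array carried ~5000 unique 12-nt sequences, each spotted in triplicate and made double-stranded by primer extension, and bound protein was detected with anti-MAX and secondary antibodies and scanned at 543 nm.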
Sequence of MYC (p64);MAX (p21), in MYC:MAX (P01106 16-454, chain 1 of 2): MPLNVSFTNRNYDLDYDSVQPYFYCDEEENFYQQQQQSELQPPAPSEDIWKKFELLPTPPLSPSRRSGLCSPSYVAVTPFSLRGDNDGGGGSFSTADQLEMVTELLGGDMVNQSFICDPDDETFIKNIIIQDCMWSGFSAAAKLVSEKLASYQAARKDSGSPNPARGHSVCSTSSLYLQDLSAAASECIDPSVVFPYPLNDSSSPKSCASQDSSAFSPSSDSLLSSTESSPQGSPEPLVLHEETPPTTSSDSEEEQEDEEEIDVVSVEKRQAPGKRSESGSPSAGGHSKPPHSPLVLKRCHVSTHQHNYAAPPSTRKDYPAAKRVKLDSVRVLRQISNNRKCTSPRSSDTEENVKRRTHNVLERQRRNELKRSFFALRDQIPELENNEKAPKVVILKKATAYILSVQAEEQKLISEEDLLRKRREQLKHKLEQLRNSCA
Sequence of MYC (p64);MAX (p21), in MYC:MAX (P61244 other isoform, or with tags, fused parts or gaps |, chain 2 of 2): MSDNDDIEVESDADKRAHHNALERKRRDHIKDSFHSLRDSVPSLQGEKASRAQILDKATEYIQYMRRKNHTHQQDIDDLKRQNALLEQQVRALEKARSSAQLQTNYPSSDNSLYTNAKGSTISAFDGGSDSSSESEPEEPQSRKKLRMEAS
For the sequence “CCGGCCATCACGTGGTATTAATAGCTAAGATTACTATATCGACG”, the binding signal is 0.764 log2 normalized fluorescence.
The result for “CCGGCTGAGTGTGAGTATTAATAGCTAAGATTACTATATCGACG” reads 0.101 log2 normalized fluorescence; that for “CCGGCTGACACGTGCATTTAATAGCTAAGATTACTATATCGACG”, 0.894 log2 normalized fluorescence; that for “CCGGCTGACCTATGGTATTAATAGCTAAGATTACTATATCGACG”, 0.108 log2 normalized fluorescence.
In the case of “CCGGCTGACCAGTTGTATTAATAGCTAAGATTACTATATCGACG” it was 0.159 log2 normalized fluorescence.
Consider “CCGGCTGAGGCCCCGTATTAATAGCTAAGATTACTATATCGACG”, for which the binding signal was 0.00137 log2 normalized fluorescence.
The result for “CCGGCTCTTACGTGGTATTAATAGCTAAGATTACTATATCGACG” reads 0.358 log2 normalized fluorescence.
As to “CCGGCTGACCGGGTGTATTAATAGCTAAGATTACTATATCGACG”, the binding signal is 0.119 log2 normalized fluorescence.
The result for “CCGGCTGAATGTTGGTATTAATAGCTAAGATTACTATATCGACG” reads 0.176 log2 normalized fluorescence; that for “CCGGCTGACGCACTGTATTAATAGCTAAGATTACTATATCGACG”, 0.457 log2 normalized fluorescence; that for “CCGGCTGACACGTGCCTTTAATAGCTAAGATTACTATATCGACG”, 0.722 log2 normalized fluorescence.
For “CCGGCTGATGAGCAGTATTAATAGCTAAGATTACTATATCGACG”, the binding signal was -0.0208 log2 normalized fluorescence.
For the sequence “CCGGCTGAGGTTTGGTATTAATAGCTAAGATTACTATATCGACG”, the binding signal is -0.0536 log2 normalized fluorescence.
Turning to “CCGGCTGTCACGTGGTATTAATAGCTAAGATTACTATATCGACG”, the binding signal was 0.706 log2 normalized fluorescence.
In the case of “CCGGCTGACACGTGTTGTTAATAGCTAAGATTACTATATCGACG”, the binding signal is 0.83 log2 normalized fluorescence.
As to “CCGGCTGAAAAGGGGTATTAATAGCTAAGATTACTATATCGACG”, the binding signal was 0.161 log2 normalized fluorescence.
The result for “CCGGCTGAAGACCAGTATTAATAGCTAAGATTACTATATCGACG” reads 0.106 log2 normalized fluorescence; that for “CCGGCTTACACGTGGTATTAATAGCTAAGATTACTATATCGACG”, 0.847 log2 normalized fluorescence.
The result for “CCGGCTGAAACGTTGTATTAATAGCTAAGATTACTATATCGACG” reads 0.435 log2 normalized fluorescence.
The result for “CCGGCTGACCCCGTGTATTAATAGCTAAGATTACTATATCGACG” reads 0.42 log2 normalized fluorescence; that for “CCGGCTGAAATCGCGTATTAATAGCTAAGATTACTATATCGACG”, 0.18 log2 normalized fluorescence.
For “CCGGCTGACACGTAGCATTAATAGCTAAGATTACTATATCGACG”, the binding signal was 0.484 log2 normalized fluorescence.
For the sequence “CCGGCTGAGCCGCTGTATTAATAGCTAAGATTACTATATCGACG”, the binding signal was 0.0565 log2 normalized fluorescence.
Take “CCGGCTGAGTACGGGTATTAATAGCTAAGATTACTATATCGACG”: the binding signal is -0.0173 log2 normalized fluorescence.
The result for “CCGGCTGAACACGTGTATTAATAGCTAAGATTACTATATCGACG” reads 0.823 log2 normalized fluorescence; that for “CCGGCTGACACGTGGCCTTAATAGCTAAGATTACTATATCGACG”, 0.897 log2 normalized fluorescence.
In the case of “CCGGCTTACACGTGGTTTTAATAGCTAAGATTACTATATCGACG” it was 0.721 log2 normalized fluorescence; in that of “CCGGCAGACACGTGATCTTAATAGCTAAGATTACTATATCGACG”, 0.751 log2 normalized fluorescence.
In the case of “CCGGCTCACACGTTTTATTAATAGCTAAGATTACTATATCGACG” it was 0.662 log2 normalized fluorescence; in that of “CCGGCTGACCTTGAGTATTAATAGCTAAGATTACTATATCGACG”, 0.204 log2 normalized fluorescence; in that of “CCGGCTGACACGTGGGCTTAATAGCTAAGATTACTATATCGACG”, 0.74 log2 normalized fluorescence.
As for “CCGGCTGAACCAGTGTATTAATAGCTAAGATTACTATATCGACG”, the binding signal was 0.036 log2 normalized fluorescence.
In the case of “CCGGCTGAACCGCGGTATTAATAGCTAAGATTACTATATCGACG” it was 0.103 log2 normalized fluorescence; in that of “CCGGCTTAATCGTGGTATTAATAGCTAAGATTACTATATCGACG”, 0.374 log2 normalized fluorescence; in that of “CCGGCTGAACGCGTGTATTAATAGCTAAGATTACTATATCGACG”, 0.587 log2 normalized fluorescence.
On to “CCGGCTGACACGTGCTCTTAATAGCTAAGATTACTATATCGACG”, for which the binding signal was 0.813 log2 normalized fluorescence.
In the case of “CCGGCCTACACGTGGTATTAATAGCTAAGATTACTATATCGACG” it was 0.805 log2 normalized fluorescence; in that of “CCGGCTGAATCAAAGTATTAATAGCTAAGATTACTATATCGACG”, -0.00984 log2 normalized fluorescence.
The result for “CCGGCTGGCACGTGGCATTAATAGCTAAGATTACTATATCGACG” reads 0.721 log2 normalized fluorescence.
Take “CCGGCCGACACGTGATATTAATAGCTAAGATTACTATATCGACG”: the binding signal is 0.927 log2 normalized fluorescence.
Turning to “CCGGCGGTCACGTGGTATTAATAGCTAAGATTACTATATCGACG”, the binding signal is 0.805 log2 normalized fluorescence.
The result for “CCGGCATCCACGTGGTATTAATAGCTAAGATTACTATATCGACG” reads 0.471 log2 normalized fluorescence; that for “CCGGCTGACGGATGGTATTAATAGCTAAGATTACTATATCGACG”, 0.302 log2 normalized fluorescence; that for “CCGGCTGACCGCGGGTATTAATAGCTAAGATTACTATATCGACG”, 0.33 log2 normalized fluorescence.
As for “CCGGCAACCACGTGGTATTAATAGCTAAGATTACTATATCGACG”, the binding signal is 0.742 log2 normalized fluorescence.
The result for “CCGGCTGACACGTGTGGTTAATAGCTAAGATTACTATATCGACG” reads 0.792 log2 normalized fluorescence; that for “CCGGCTGATATGACGTATTAATAGCTAAGATTACTATATCGACG”, 0.0181 log2 normalized fluorescence.
As to “CCGGCTGGCACGTGGTGTTAATAGCTAAGATTACTATATCGACG”, the binding signal is 0.954 log2 normalized fluorescence.
Consider “CCGGCTGACACGTGCACTTAATAGCTAAGATTACTATATCGACG”, for which the binding signal was 0.88 log2 normalized fluorescence.
As for “CCGGCTGACACTTTGTATTAATAGCTAAGATTACTATATCGACG”, the binding signal is 0.302 log2 normalized fluorescence.
In the case of “CCGGCTAACACGTGCTTTTAATAGCTAAGATTACTATATCGACG” it was 0.969 log2 normalized fluorescence; in that of “CCGGCTGAAATGCCGTATTAATAGCTAAGATTACTATATCGACG”, 0.0989 log2 normalized fluorescence.
On to “CCGGCCTTCACGTGGTATTAATAGCTAAGATTACTATATCGACG”, for which the binding signal is 0.765 log2 normalized fluorescence.
In the case of “CCGGCGAGCACGTGGTATTAATAGCTAAGATTACTATATCGACG” it was 0.525 log2 normalized fluorescence; in that of “CCGGCTCACACGGGTTATTAATAGCTAAGATTACTATATCGACG”, 0.461 log2 normalized fluorescence.
The result for “CCGGCTGAGCGATAGTATTAATAGCTAAGATTACTATATCGACG” reads -0.0333 log2 normalized fluorescence.
For the sequence “CCGGCTGAAAGCATGTATTAATAGCTAAGATTACTATATCGACG”, the binding signal is 0.491 log2 normalized fluorescence.
The result for “CCGGCGAACACGTGGTATTAATAGCTAAGATTACTATATCGACG” reads 0.76 log2 normalized fluorescence; that for “CCGGCTGGCACCCGGTATTAATAGCTAAGATTACTATATCGACG”, 0.242 log2 normalized fluorescence.
The result for “CCGGCTAACACGTGGTTTTAATAGCTAAGATTACTATATCGACG” reads 1.01 log2 normalized fluorescence; that for “CCGGCTGAGGGGGAGTATTAATAGCTAAGATTACTATATCGACG”, 0.823 log2 normalized fluorescence.
For the sequence “CCGGCTGAACTCGAGTATTAATAGCTAAGATTACTATATCGACG”, the binding signal is 0.253 log2 normalized fluorescence.
Regarding “CCGGCTGAAGGACCGTATTAATAGCTAAGATTACTATATCGACG”, the binding signal is 0.0673 log2 normalized fluorescence.
Consider “CCGGCAGGCACGTGGTATTAATAGCTAAGATTACTATATCGACG”, for which the binding signal was 0.815 log2 normalized fluorescence.
The result for “CCGGCTGAGGACGAGTATTAATAGCTAAGATTACTATATCGACG” reads -0.00251 log2 normalized fluorescence.
The result for “CCGGCTGTCAAGTGGCATTAATAGCTAAGATTACTATATCGACG” reads 0.1 log2 normalized fluorescence; that for “CCGGCGGACACGTCGTATTAATAGCTAAGATTACTATATCGACG”, 0.287 log2 normalized fluorescence.
Regarding “CCGGCTGAGACGCGGTTTTAATAGCTAAGATTACTATATCGACG”, the binding signal is 0.131 log2 normalized fluorescence.
